High-throughput results from PubChem.
hcDAF12 agonist: H. contortus DAF-12 nuclear receptor activators, primary screen, cell-based, luminescence, HEK293, lit1-tk-luc reporter; HEK293 hcDAF-12 lit1-tk-luc reporter; 0% DMSO, 100% Δ7-dafachronic acid; AID 652067, 2013; actives 1.4% (n = 370,000); activation, % at 6.8 µM;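 active = activation above the mean of all tested compounds plus 3 SD, cut at about 5.5% in these data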;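 also: 100% = response to 3 µM Δ7-dafachronic acid high control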
DAX1 inh-1: DAX1 (NR0B1) inhibitors, primary screen, cell-based, HEK293, Gal4-DAX1, luciferase luminescence | Nuclear receptor subfamily 0 group B member 1 (Homo sapiens), P51843 | HEK293 Gal4-DAX1 luciferase reporter | inhibition, % at 6.75 µM | actives 0.99% (n = 340,000) | AID 504766, 2011;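 active = inhibition above the mean over all tested compounds plus 3 SD, cut at about 4.2% in these data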;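 also: 0% = DAX1-transfected cells with DMSO and 100% = empty-vector control cells with DMSO; inhibition shows as a rise in luminescence from relieved DAX1 repression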
Target sequence (P51843 207-470 limits assumed): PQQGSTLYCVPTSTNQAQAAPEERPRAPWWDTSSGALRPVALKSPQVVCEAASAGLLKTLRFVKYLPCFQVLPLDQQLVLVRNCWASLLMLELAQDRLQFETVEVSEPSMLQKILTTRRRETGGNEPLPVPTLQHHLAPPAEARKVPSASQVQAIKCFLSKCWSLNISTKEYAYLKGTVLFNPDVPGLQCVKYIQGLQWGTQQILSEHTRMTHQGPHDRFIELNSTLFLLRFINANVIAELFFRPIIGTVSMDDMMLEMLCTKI
ssDAF-12 act: S. stercoralis DAF-12 nuclear receptor activators, primary screen, cell-based, luminescence, HEK293, GRIP1 co-expression, lit1-tk-luc; Nuclear hormone receptor DAF-12 (Strongyloides stercoralis); HEK293 ssDAF-12/GRIP1 lit1-tk-luc reporter; % of 3 µM dafachronic acid response; activation, % at 6.8 µM; actives 1% (n = 370,000);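 active = activation above the mean over all tested compounds plus 3 SD, cut at about 0.9% in these data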;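 also: 0% = DMSO-only wells and 100% = 3 µM delta7-dafachronic acid wells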
DAX1 inh-2: DAX1 (NR0B1) inhibitors on StAR promoter, primary screen, cell-based, luminescence, SF-1 (NR5A1), full-length DAX-1; HEK293T StAR-luciferase reporter, SF-1/DAX-1 repression relief; inhibition, % at 6.8 µM; actives 1.1% (n = 370,000);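 active = inhibition above the mean over all tested compounds plus 3 SD, cut at about 3.6% in these data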;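 also: 0% = DAX-1 cells with DMSO and 100% = cells lacking DAX-1 with DMSO; higher inhibition means more luminescence from relief of DAX-1 repression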
hgDAF-12 ag: H. glycines DAF-12 receptor agonists, primary screen, cell-based, luminescence, HEK293, GAL4 fusion, UAS-luciferase; Nuclear hormone receptor DAF-12 (Heterodera glycines), GAL4 fusion; HEK293 GAL4-hgDAF12 UAS-luciferase reporter, agonist luminescence; normalized to butyrate control; activation, % at 6.8 µM; actives 1.8% (n = 370,000);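 active = activation above a cutoff set at the mean of all screened compounds plus 3 SD, cut at about 10% in these data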;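 also: 0% = DMSO wells and 100% = sodium butyrate wells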
Rev-erbA mod: modulators of Rev-erb alpha DNA binding, primary screen, biochemical, FITC-DNA, fluorescence polarization, uHTS | Nuclear receptor subfamily 1 group D member 1 (Homo sapiens), P20393 | Rev-erbα–FITC-DNA binding, 90 min | activity, % at 10 µM | actives 0.79% (n = 370,000);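 active = activity above about 14%, limit read from the data; passing the limit was not always enough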;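 also: 0% = DMSO wells with 35 nM protein and 100% = DMSO wells with 750 nM protein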
An asterisk follows results filed as active. The list is not random: actives were taken first. Their share in the collection is about 4.8%.

COCCCn1c(=O)c2sccc2n(Cc2ccc(C)cc2)c1=O was read as hcDAF12 agonist -1, DAX1 inh-1 0, ssDAF-12 act 1.0*, DAX1 inh-2 0, hgDAF-12 ag -2 and Rev-erbA mod -1.
Screening O=C(c1cc(COc2c(F)cccc2F)on1)N1C[C@H]2CC[C@H]1C2 returned hcDAF12 agonist 4, DAX1 inh-1 1, ssDAF-12 act 0, DAX1 inh-2 4, hgDAF-12 ag 11* and Rev-erbA mod -12.
Screening O=C(Nc1ccccc1Br)c1cc(=O)c2ccccc2o1 returned hcDAF12 agonist 1, DAX1 inh-1 4, ssDAF-12 act 1, DAX1 inh-2 2, hgDAF-12 ag 11* and Rev-erbA mod 10.
O=C(NC1CCCCC1)C(c1ccc(F)cc1)N(C(=O)c1csnn1)C1CCCC1 (stereo unspecified) was read as hcDAF12 agonist -1, DAX1 inh-1 1, ssDAF-12 act -1, DAX1 inh-2 0, hgDAF-12 ag 0 and Rev-erbA mod -2.
CCOC(=O)COc1ncn(-c2ccccc2)n1 was read as hcDAF12 agonist 0, DAX1 inh-1 0, ssDAF-12 act -1, DAX1 inh-2 0, hgDAF-12 ag -1 and Rev-erbA mod -6.
CC(C)CN1C(=O)C[C@@]2(C(=O)N(C)c3ccc(NS(=O)(=O)C4CCCCC4)cc32)C1c1ccccc1 (stereo partly specified) was read as hcDAF12 agonist -1, ssDAF-12 act -1, DAX1 inh-2 0, hgDAF-12 ag -4 and Rev-erbA mod 7.
COCCNC(=O)c1cn(C)c2ccc(S(=O)(=O)N(C)C3CCCCC3)cc2c1=O was read as hcDAF12 agonist -1, DAX1 inh-1 6.5*, ssDAF-12 act -1, DAX1 inh-2 0, hgDAF-12 ag -2 and Rev-erbA mod 4.
Screening Cc1ccc(OCC(O)CN2C(=O)NC(C)(C)C2=O)cc1C (stereo unspecified) returned hcDAF12 agonist 0, DAX1 inh-1 -1, ssDAF-12 act -1, DAX1 inh-2 -1, hgDAF-12 ag 11* and Rev-erbA mod -6.
Screening COc1ccc(-c2nc(=S)c3ccc4ccccc4c3[nH]2)cc1 returned hcDAF12 agonist 6.4*, DAX1 inh-1 0, ssDAF-12 act 1.0*, DAX1 inh-2 1, hgDAF-12 ag 1 and Rev-erbA mod -5.
`Cc1ccccc1Cn1nc(C)c(NC(=O)c2ccccc2)c1C` gave hcDAF12 agonist -1, DAX1 inh-1 -1, ssDAF-12 act -1, DAX1 inh-2 -1, hgDAF-12 ag 13* and Rev-erbA mod -1.
For COc1cc(OC)cc(C(=O)Oc2ccc(/C=N/Nc3nc4ccccc4s3)cc2OC)c1 the results were hcDAF12 agonist 2, DAX1 inh-1 3, ssDAF-12 act 0, DAX1 inh-2 0, hgDAF-12 ag -5 and Rev-erbA mod 5.
For COc1ccc(CCC(=O)Nc2ncc(C)s2)cc1 the results were hcDAF12 agonist 1, DAX1 inh-1 1, ssDAF-12 act 2.2*, DAX1 inh-2 0, hgDAF-12 ag 4 and Rev-erbA mod 5.
Screening Clc1cccc(-c2nc3c4ccccc4ccn3c2CC2CCCCC2)c1 returned hcDAF12 agonist 4, ssDAF-12 act 1.1*, DAX1 inh-2 2, hgDAF-12 ag 3 and Rev-erbA mod 0.
Screening Cc1cc(OC(C)C(=O)NCc2cccnc2)c2c(C)c(C)c(=O)oc2c1 (stereo unspecified) returned hcDAF12 agonist -1, DAX1 inh-1 -1, ssDAF-12 act -1, DAX1 inh-2 -2, hgDAF-12 ag 2 and Rev-erbA mod -7.
Screening CN(C)c1nc(-c2ccccc2)ns1 returned hcDAF12 agonist 0, DAX1 inh-1 1, ssDAF-12 act -1, DAX1 inh-2 0, hgDAF-12 ag 1 and Rev-erbA mod 1.
Screening COc1ccc(C2C(C(=O)N3CCC(C)CC3)CC(=O)N2c2ccc(OC)cc2)cc1 (stereo unspecified) returned hcDAF12 agonist -2, ssDAF-12 act -1, DAX1 inh-2 -1, hgDAF-12 ag 0 and Rev-erbA mod 0.
For c1ccc(CCNc2ncnc3c2cnn3-c2ccccc2)cc1 the results were hcDAF12 agonist 3, DAX1 inh-1 1, ssDAF-12 act 1, DAX1 inh-2 3.7*, hgDAF-12 ag 12* and Rev-erbA mod -2.
Screening COC(=O)C1CCc2c(ccc3c2CCCC3)C1=O (stereo unspecified) returned hcDAF12 agonist 1, DAX1 inh-1 4.4*, ssDAF-12 act -1, DAX1 inh-2 4.3*, hgDAF-12 ag 6 and Rev-erbA mod 4.
`Cn1nccc1C(=O)Nc1sc2c(c1C#N)CCCC2` gave hcDAF12 agonist 1, DAX1 inh-1 0, ssDAF-12 act -1, DAX1 inh-2 4.3*, hgDAF-12 ag 7 and Rev-erbA mod -2.
Cc1cc(=O)nc2c3ccccc3n(CC(=O)NCCCN3CCCC3=O)n12 was read as hcDAF12 agonist 6.0*, DAX1 inh-1 1, ssDAF-12 act 0, DAX1 inh-2 1, hgDAF-12 ag 3 and Rev-erbA mod -1.
Screening Cc1c(C(=O)NCC2CCCO2)oc2ccccc12 (stereo unspecified) returned hcDAF12 agonist 1, DAX1 inh-1 0, ssDAF-12 act 0, DAX1 inh-2 2, hgDAF-12 ag 7 and Rev-erbA mod 2.
O=C(NCCc1ccccc1)OCc1cn(Cc2ccc(Cl)cc2)nn1 was read as hcDAF12 agonist -1, ssDAF-12 act -1, DAX1 inh-2 1, hgDAF-12 ag 2 and Rev-erbA mod -2.
c1ccc(-c2nc3ccccc3[nH]2)cc1 was read as hcDAF12 agonist 4, DAX1 inh-1 3, ssDAF-12 act 0, DAX1 inh-2 4.4*, hgDAF-12 ag 12* and Rev-erbA mod -6.
O=C(OCC(=O)c1c[nH]c2ccccc12)c1cccc(S(=O)(=O)N2CCCCCC2)c1 was read as hcDAF12 agonist 1, DAX1 inh-1 -1, ssDAF-12 act 1.1*, DAX1 inh-2 0, hgDAF-12 ag 1 and Rev-erbA mod -3.
`CCc1ccc(NC(=O)c2cc(C)no2)cc1` gave hcDAF12 agonist 1, DAX1 inh-1 4.4*, ssDAF-12 act -1, DAX1 inh-2 0, hgDAF-12 ag 5 and Rev-erbA mod -2.
Screening COc1ccc(C2CC(c3ccc(Cl)cc3Cl)n3nc(N)nc3N2)cc1 (stereo unspecified) returned hcDAF12 agonist -2, DAX1 inh-1 5.2*, ssDAF-12 act -1, DAX1 inh-2 0, hgDAF-12 ag -1 and Rev-erbA mod -5.
